Data from the supplement of paper PMC7595190.

Legend:
Experiment in all cases: CellTox Green cytotoxicity fluorescence relative to DMSO vehicle (fold of vehicle RFU); higher = more cell death (loss of membrane integrity), active = 2 or more
CMK = system: CMK
Procedure, shortened: (§1)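 Cytotoxicity values reflect loss of membrane integrity and are fluorescence expressed as fold of the DMSO vehicle. MV4-11, CMK and Kasumi-1 cells were seeded at 4.0 × 10^4 cells per well with CellTox Green reagent and treated with single Selleckchem apoptosis library compounds at final 0.01, 0.1 and 1 µM, with 0.1% DMSO as vehicle. Plates were held at 37 °C, 5% CO2 and read at 24, 48 and 72 h.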

Kasumi-1 = system: Kasumi-1
Procedure, shortened: as §1

MV4-11 = system: MV4-11
Procedure, shortened: as §1

Measured: CellTox Green cytotoxicity fluorescence

CCCCNc1ncc2c(-c3ccc(CN4CCN(C)CC4)cc3)cn([C@H]3CC[C@H](O)CC3)c2n1
active: MV4-11; 0.1 µM, 72 h 2.1 | MV4-11; 1 µM, 72 h 2.22
inactive: CMK; 0.01 µM, 24 h 0.987 | CMK; 0.01 µM, 48 h 0.978 | CMK; 0.01 µM, 72 h 1 | CMK; 0.1 µM, 24 h 1.07 | CMK; 0.1 µM, 48 h 1.31 | CMK; 0.1 µM, 72 h 1.32 | CMK; 1 µM, 24 h 1.13 | CMK; 1 µM, 48 h 1.75 | CMK; 1 µM, 72 h 1.98 | Kasumi-1; 0.01 µM, 24 h 1.06 | Kasumi-1; 0.01 µM, 48 h 1.01 | Kasumi-1; 0.01 µM, 72 h 1.02 | Kasumi-1; 0.1 µM, 24 h 1.05 | Kasumi-1; 0.1 µM, 48 h 1.18 | Kasumi-1; 0.1 µM, 72 h 1.32 | Kasumi-1; 1 µM, 24 h 1.1 | Kasumi-1; 1 µM, 48 h 1.62 | Kasumi-1; 1 µM, 72 h 1.93 | MV4-11; 0.01 µM, 24 h 1.03 | MV4-11; 0.01 µM, 48 h 1.16 | MV4-11; 0.01 µM, 72 h 1.28 | MV4-11; 0.1 µM, 24 h 1.04 | MV4-11; 0.1 µM, 48 h 1.47 | MV4-11; 1 µM, 24 h 1.08 | MV4-11; 1 µM, 48 h 1.7

Cc1c(C(=O)Nc2ccc(Oc3ccnc4[nH]cc(-c5ccccc5)c34)c(F)c2)c(=O)n(-c2ccc(F)cc2)n1C
inactive: CMK; 0.01 µM, 24 h 1.01 | CMK; 0.01 µM, 48 h 1.02 | CMK; 0.01 µM, 72 h 1.1 | CMK; 0.1 µM, 24 h 0.997 | CMK; 0.1 µM, 48 h 1.02 | CMK; 0.1 µM, 72 h 1.01 | CMK; 1 µM, 24 h 0.945 | CMK; 1 µM, 48 h 0.956 | CMK; 1 µM, 72 h 1.02 | Kasumi-1; 0.01 µM, 24 h 1.01 | Kasumi-1; 0.01 µM, 48 h 1.02 | Kasumi-1; 0.01 µM, 72 h 0.998 | Kasumi-1; 1 µM, 24 h 0.84 | Kasumi-1; 1 µM, 48 h 0.814 | Kasumi-1; 1 µM, 72 h 0.805 | MV4-11; 0.01 µM, 24 h 1.01 | MV4-11; 0.01 µM, 48 h 1.03 | MV4-11; 0.01 µM, 72 h 1.06 | MV4-11; 0.1 µM, 24 h 1.05 | MV4-11; 0.1 µM, 48 h 1.23 | MV4-11; 0.1 µM, 72 h 1.41 | MV4-11; 1 µM, 24 h 1.03 | MV4-11; 1 µM, 48 h 1.24 | MV4-11; 1 µM, 72 h 1.49

NS(=O)(=O)C#Cc1ccccc1 [Pifithrin-m]
inactive: CMK; 0.01 µM, 24 h 0.969 | CMK; 0.01 µM, 48 h 0.96 | CMK; 0.01 µM, 72 h 0.939 | CMK; 0.1 µM, 24 h 1.01 | CMK; 0.1 µM, 48 h 1 | CMK; 0.1 µM, 72 h 0.998 | CMK; 1 µM, 24 h 1 | CMK; 1 µM, 48 h 1.04 | CMK; 1 µM, 72 h 0.96 | Kasumi-1; 0.01 µM, 24 h 0.994 | Kasumi-1; 0.01 µM, 48 h 0.986 | Kasumi-1; 0.01 µM, 72 h 0.979 | Kasumi-1; 0.1 µM, 24 h 1 | Kasumi-1; 0.1 µM, 48 h 0.98 | Kasumi-1; 0.1 µM, 72 h 0.98 | Kasumi-1; 1 µM, 24 h 0.987 | Kasumi-1; 1 µM, 48 h 0.985 | Kasumi-1; 1 µM, 72 h 0.983 | MV4-11; 0.01 µM, 24 h 0.989 | MV4-11; 0.01 µM, 48 h 1 | MV4-11; 0.01 µM, 72 h 1 | MV4-11; 0.1 µM, 24 h 0.994 | MV4-11; 0.1 µM, 48 h 0.987 | MV4-11; 0.1 µM, 72 h 0.979 | MV4-11; 1 µM, 24 h 1.02 | MV4-11; 1 µM, 48 h 1.02 | MV4-11; 1 µM, 72 h 1.03

CCS(=O)(=O)N1CCN(c2ccc(Nc3ncc(C(N)=O)c(NC4CC4)n3)cc2)CC1 [Cerdulatinib]
inactive: CMK; 0.01 µM, 24 h 0.961 | CMK; 0.01 µM, 48 h 0.986 | CMK; 0.01 µM, 72 h 0.983 | CMK; 0.1 µM, 24 h 0.961 | CMK; 0.1 µM, 48 h 1.07 | CMK; 0.1 µM, 72 h 0.888 | CMK; 1 µM, 24 h 1.13 | CMK; 1 µM, 48 h 1.64 | CMK; 1 µM, 72 h 1.34 | Kasumi-1; 0.01 µM, 24 h 0.959 | Kasumi-1; 0.01 µM, 48 h 0.983 | Kasumi-1; 0.01 µM, 72 h 1.01 | Kasumi-1; 0.1 µM, 24 h 0.98 | Kasumi-1; 0.1 µM, 48 h 1.06 | Kasumi-1; 0.1 µM, 72 h 1.07 | Kasumi-1; 1 µM, 24 h 0.928 | Kasumi-1; 1 µM, 48 h 1.08 | Kasumi-1; 1 µM, 72 h 1.15 | MV4-11; 0.01 µM, 24 h 0.937 | MV4-11; 0.01 µM, 48 h 0.94 | MV4-11; 0.01 µM, 72 h 0.941 | MV4-11; 0.1 µM, 24 h 0.942 | MV4-11; 0.1 µM, 48 h 0.965 | MV4-11; 0.1 µM, 72 h 0.965 | MV4-11; 1 µM, 24 h 0.949 | MV4-11; 1 µM, 48 h 1.07 | MV4-11; 1 µM, 72 h 1.11

CCOc1cc(C(C)(C)C)ccc1C1=N[C@@](C)(c2ccc(Cl)cc2)[C@@](C)(c2ccc(Cl)cc2)N1C(=O)N1CCN(CCCS(C)(=O)=O)CC1
inactive: CMK; 0.01 µM, 24 h 0.987 | CMK; 0.01 µM, 48 h 0.993 | CMK; 0.01 µM, 72 h 1.01 | CMK; 0.1 µM, 24 h 0.995 | CMK; 0.1 µM, 48 h 0.996 | CMK; 0.1 µM, 72 h 1 | CMK; 1 µM, 24 h 1.02 | CMK; 1 µM, 48 h 1.05 | CMK; 1 µM, 72 h 1.02 | Kasumi-1; 0.01 µM, 24 h 0.977 | Kasumi-1; 0.01 µM, 48 h 0.992 | Kasumi-1; 0.01 µM, 72 h 1.01 | Kasumi-1; 0.1 µM, 24 h 0.987 | Kasumi-1; 0.1 µM, 48 h 0.969 | Kasumi-1; 0.1 µM, 72 h 0.96 | Kasumi-1; 1 µM, 24 h 1.03 | Kasumi-1; 1 µM, 48 h 1.03 | Kasumi-1; 1 µM, 72 h 1.03 | MV4-11; 0.01 µM, 24 h 0.993 | MV4-11; 0.01 µM, 48 h 1.01 | MV4-11; 0.01 µM, 72 h 1.01 | MV4-11; 0.1 µM, 24 h 1.03 | MV4-11; 0.1 µM, 48 h 1.07 | MV4-11; 0.1 µM, 72 h 1.13 | MV4-11; 1 µM, 24 h 1.07 | MV4-11; 1 µM, 48 h 1.63
active: MV4-11; 1 µM, 72 h 2.02

COCC[n+]1c2c(n(Cc3cnccn3)c1C)C(=O)c1ccccc1C2=O [Sepantronium Bromide]
inactive: CMK; 0.01 µM, 24 h 0.916 | CMK; 0.01 µM, 48 h 0.91 | CMK; 0.01 µM, 72 h 0.922 | CMK; 0.1 µM, 24 h 0.955 | CMK; 0.1 µM, 48 h 1.02 | CMK; 0.1 µM, 72 h 0.927 | CMK; 1 µM, 24 h 1.06 | CMK; 1 µM, 48 h 1.53 | CMK; 1 µM, 72 h 1.41 | Kasumi-1; 0.01 µM, 24 h 1.02 | Kasumi-1; 0.01 µM, 48 h 1.03 | Kasumi-1; 0.01 µM, 72 h 1.11 | Kasumi-1; 0.1 µM, 24 h 1.08 | Kasumi-1; 0.1 µM, 48 h 1.41 | Kasumi-1; 0.1 µM, 72 h 1.57 | Kasumi-1; 1 µM, 24 h 1.5 | MV4-11; 0.01 µM, 24 h 0.95 | MV4-11; 0.01 µM, 48 h 0.938 | MV4-11; 0.01 µM, 72 h 0.957 | MV4-11; 0.1 µM, 24 h 1.02 | MV4-11; 0.1 µM, 48 h 1.83 | MV4-11; 1 µM, 24 h 1.35
active: Kasumi-1; 1 µM, 48 h 2.08 | Kasumi-1; 1 µM, 72 h 2.15 | MV4-11; 0.1 µM, 72 h 2.14 | MV4-11; 1 µM, 48 h 2.26 | MV4-11; 1 µM, 72 h 2.48
